HT1080NT lethal: qHTS for induction of synthetic lethality in tumor cells producing 2HG: qHTS for the HT-1080-NT fibrosarcoma cell line; Potency, µM (titrated, usually from 46.1 µM), for inactives: at the highest dose activity, negative = less viability, hits mostly cytotoxic; 360,000 compounds, 1.6% hits; AID 686970, 2013; HT-1080-NT fibrosarcoma viability, CellTiter-Glo ATP luminescence, 48 h;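 note: NT is the 2HG producing partner of a matched IDH1 knockdown line; 0% = DMSO-treated cells and -100% = media-only wells without cells; nearly all actives have a fitted effect of over 55% in size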
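HT-1080-NT fibrosarcoma cells (2HG-overproducing), 750 cells/well in RPMI with 5% FBS, dosed after 2 h and incubated 48 h at 37C. CellTiter-Glo luminescence normalized to DMSO and no-cell wells; concentration-response curves fitted and classed.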
KB-V1 MDR tox: qHTS assay for MDR1-selective chemotherapeutics: Primary screen using the drug-selected MDR subline cells KB-V1; KB-V1 MDR cells viability, CellTiter-Glo, 72 h; 400,000 compounds, 3.4% hits; AID 1347076, 2019; Potency, µM (titrated, usually from 46.1 µM), hits mostly cytotoxic; note: % is set by controls: 0 for no effect and ±100 for the full control effect; nearly all actives have a fitted effect of over 60% in size
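In this primary screen, KB-V1 cells overexpressing P-gp are incubated with library compounds (lowest to highest concentration) for 72 h at 37 degrees C before a luminescent ATP viability read.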
HT1080 IDH1KD tx: qHTS for induction of synthetic lethality in tumor cells producing 2HG: qHTS for the HT-1080-IDH1KD cell line. Potency, µM (top dose mostly 46.1 µM), without a hit: top-dose activity, negative = toxicity, actives largely listed as cytotoxic. 360,000 compounds, 2% hits. HT-1080 IDH1 knockdown viability, ATP luminescence, 48 h;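 note: 0% = DMSO wells and -100% = cell-free medium wells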
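Using the IDH1-knockdown HT-1080 line run in the same batch and compound series as the NT line, viability after 48 h at 37 °C was determined by CellTiter-Glo luminescence and expressed as % activity.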
SW480 rerep: A quantitative high throughput screen for small molecules that induce DNA re-replication in SW480 colon adenocarcinoma cells. SW480 DNA re-replication, Hoechst DNA content imaging, 48 h. Potency, µM (top dose mostly 46.1 µM), for the others: at the highest dose re-replication activation, most hits filed as activators. 340,000 compounds, 1.8% hits; note: % of control where 0% means no effect; nearly all actives have a fitted effect of over 55% in size
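250 cells/well; 23 nL cpd via pin tool; 48 hr, 37 C, 5% CO2; Hoechst 40 min; imager read of total nuclear intensity, ex 405/em 500-530 nm.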
KB-3-1 cytotox: qHTS assay for MDR1-selective chemotherapeutics: Primary screen using the parental adenocarcinoma cell KB-3-1 | KB-3-1 viability, CellTiter-Glo ATP luminescence, 72 h | 400,000 compounds, 1.4% hits | Potency, µM (series often up to 46.1 µM), hits mostly cytotoxic | AID 1347075, 2019; note: % is set by controls: 0 for no effect and ±100 for the full control effect; nearly all actives have a fitted effect of over 60% in size
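Parental KB-3-1 adenocarcinoma cells in phenol-red-free DMEM with 10% FBS were pin-treated with compounds at several concentrations, incubated 72 h at 37 °C, and viability read by CellTiter-Glo luminescence; concentration-effect curves were fitted after normalization.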
MCF10A rerep: A quantitative high throughput screen for small molecules that induce DNA re-replication in MCF 10a normal breast cells | MCF 10A DNA re-replication, Hoechst nuclear intensity, 48 h | Potency, µM (series often up to 46.1 µM), inactives show at the highest dose activity, positive = re-replication, most hits filed as activators | 350,000 compounds, 2.9% hits | AID 624296, 2012; note: % of control where 0% means no effect; nearly all actives have a fitted effect of over 50% in size
An asterisk follows results filed as active; [ ] = dose if it differs, or a comment. Only some compounds are listed: those with a hit (about 8% of all), similar ones and a draw of the others. Calls come from the whole dose curve; as a rule, active = well fitted curve in the direction sought with a large enough effect; inconclusive = small, poorly fitted or top-dose-only effect, or another doubt; inactive = no such curve, though single readings can be large; an effect the other way counts as inactive or inconclusive. Potency is the fitted concentration of half-maximal effect.

What do the screens show for `CN(Cc1ccc(C#CCCO)cc1)CC1CCCN(CCc2ccc(Cl)cc2)C1` (centres undefined)?
HT1080NT lethal: 26µM*; KB-V1 MDR tox: inactive; HT1080 IDH1KD tx: inconclusive; SW480 rerep: inconclusive; KB-3-1 cytotox: inactive; MCF10A rerep: 25%

What do the screens show for `O=[N+]([O-])c1ccc2nc(NCCCO)nc(-c3ccccc3)c2c1`?
HT1080NT lethal: -21%; KB-V1 MDR tox: inconclusive; HT1080 IDH1KD tx: -17%; SW480 rerep: 24%; KB-3-1 cytotox: inactive; MCF10A rerep: 15µM*

How did O=C(Nc1ccc(F)cc1)c1ccccc1Oc1ccc(C(F)(F)F)cc1[N+](=O)[O-] do in these assays?
HT1080NT lethal: inconclusive; KB-V1 MDR tox: 16µM*; HT1080 IDH1KD tx: inconclusive; KB-3-1 cytotox: inactive; MCF10A rerep: inconclusive

What do the screens show for `O=C(NC1CCCC1)c1cnn2c(C(F)(F)F)cc(-c3ccc4c(c3)OCO4)nc12`?
HT1080NT lethal: 4%; KB-V1 MDR tox: inconclusive; HT1080 IDH1KD tx: 10%; SW480 rerep: 1%; KB-3-1 cytotox: inactive; MCF10A rerep: 11%

How did NC(=O)C1CCN(c2ncc(-c3cccc(N4CCOCC4)c3)s2)CC1 do in these assays?
KB-V1 MDR tox: inactive; KB-3-1 cytotox: inactive

What do the screens show for `CC1CCCC/C1=N\NC(=S)Nc1ccccc1` (centres undefined)?
HT1080NT lethal: 19%; KB-V1 MDR tox: inconclusive; HT1080 IDH1KD tx: 1%; SW480 rerep: 2%; KB-3-1 cytotox: inactive; MCF10A rerep: -6%

How did Cc1ccc(S(=O)(=O)N2CCN(c3nc(-c4cccs4)nc4ncccc34)CC2)cc1 do in these assays?
KB-V1 MDR tox: inactive; KB-3-1 cytotox: inconclusive

What do the screens show for `CCOC(=O)N1CCN(C(=O)c2cccc(N3C(=O)NC4CC3(C)Oc3ccc(Cl)cc34)c2)CC1` (centres undefined)?
HT1080NT lethal: 7.3µM*; KB-V1 MDR tox: inactive; HT1080 IDH1KD tx: 7.3µM*; SW480 rerep: 13µM*; KB-3-1 cytotox: inconclusive; MCF10A rerep: 16µM*

Results for COC(=O)c1sccc1S(=O)(=O)N(CC(=O)NCc1ccc(C)cc1)c1ccc(C)c(C)c1 ?
KB-V1 MDR tox: inactive; KB-3-1 cytotox: inactive

What do the screens show for `COc1ccc(N2CCN(C(=O)C3CCN(S(=O)(=O)c4cnc[nH]4)CC3)CC2)cc1`?
KB-V1 MDR tox: inconclusive; KB-3-1 cytotox: inactive

Results for CCC(=O)N1CCc2cc(Br)cc(S(=O)(=O)N3CCC(C(=O)Nc4ccccc4CC)CC3)c21 ?
KB-V1 MDR tox: inactive; KB-3-1 cytotox: inactive

How did C/C(N)=C(/C#N)C(=O)CSc1cc(Cl)ccc1Cl do in these assays?
HT1080NT lethal: 1%; KB-V1 MDR tox: inconclusive; HT1080 IDH1KD tx: -5%; SW480 rerep: -1%; KB-3-1 cytotox: inactive; MCF10A rerep: -4%

What do the screens show for `CN(C)c1ccc(N=Cc2ccncc2)cc1`?
KB-V1 MDR tox: inactive; KB-3-1 cytotox: inactive

What do the screens show for `Cc1ccc(S(=O)(=O)Cc2ccc(C(=O)N3CCN(c4cc(C)ccc4C)CC3)o2)cc1`?
HT1080NT lethal: 13%; KB-V1 MDR tox: 18µM*; HT1080 IDH1KD tx: 5%; SW480 rerep: 2%; KB-3-1 cytotox: inconclusive; MCF10A rerep: inconclusive

What do the screens show for `O=C(Nc1ccc[n+](CC(=O)c2cccc3ccccc23)c1)c1ccccc1`?
HT1080NT lethal: inconclusive; KB-V1 MDR tox: inactive; HT1080 IDH1KD tx: inconclusive; SW480 rerep: inconclusive; KB-3-1 cytotox: 23µM*; MCF10A rerep: -2%

Results for CCOC(=O)C1=CN(Cc2cccc(F)c2)S(=O)(=O)NC1c1ccccc1 (centres undefined) ?
HT1080NT lethal: -3%; KB-V1 MDR tox: inactive; HT1080 IDH1KD tx: -6%; SW480 rerep: -17%; KB-3-1 cytotox: inactive; MCF10A rerep: -4%

What do the screens show for `Oc1ccc(Cl)cc1C1C=C(c2ccc3c(c2)OCO3)NC(c2ccc(Cl)cc2)N1` (centres undefined)?
KB-V1 MDR tox: inactive; KB-3-1 cytotox: inactive

How did CCOc1ccc(NC(=O)Cn2cc(C(=O)c3ccccc3)c(=O)c3cc4c(cc32)OCCO4)cc1 do in these assays?
KB-V1 MDR tox: inconclusive; KB-3-1 cytotox: inactive

How did S=C(Nc1ccc(Cl)c(Cl)c1)NC1CCCCC1 do in these assays?
HT1080NT lethal: 10µM*; KB-V1 MDR tox: 16µM*; HT1080 IDH1KD tx: inconclusive; SW480 rerep: 3.3µM*; KB-3-1 cytotox: 18µM*; MCF10A rerep: 80%

Results for COc1cc(OC)c(NC(=O)N2CCc3c(sc4c3CCCC4)C2c2ccccc2)cc1Cl (centres undefined) ?
KB-V1 MDR tox: inactive; KB-3-1 cytotox: inactive

What do the screens show for `O=C/C(=C\Nc1ccc(S(=O)(=O)CCO)cc1)c1nc2cc(Cl)ccc2o1`?
HT1080NT lethal: -27%; KB-V1 MDR tox: inactive; HT1080 IDH1KD tx: -21%; SW480 rerep: inconclusive; KB-3-1 cytotox: inactive; MCF10A rerep: 23µM*

How did COc1ccc(NS(=O)(=O)c2ccc(N/N=C(\C)c3ccncc3)c([N+](=O)[O-])c2)cc1 do in these assays?
HT1080NT lethal: -22%; KB-V1 MDR tox: inactive; HT1080 IDH1KD tx: inconclusive; SW480 rerep: inconclusive; KB-3-1 cytotox: inconclusive; MCF10A rerep: inconclusive

How did CCCOc1ccccc1C1Oc2nc(SC)nnc2-c2ccccc2N1C(C)=O (centres undefined) do in these assays?
KB-V1 MDR tox: inconclusive; KB-3-1 cytotox: inactive

How did COc1ccc(-c2nnc3c4ccccc4c(C)nn23)cc1S(=O)(=O)N1CCN(CCO)CC1 do in these assays?
HT1080NT lethal: inconclusive; KB-V1 MDR tox: inconclusive; HT1080 IDH1KD tx: 8.9µM*; SW480 rerep: -4%; KB-3-1 cytotox: inconclusive; MCF10A rerep: 13%

What do the screens show for `COc1ccc(CN(Cc2ccccc2)C(=O)c2cccc(C#N)c2)cc1COc1ccc(NC(C)=O)cc1`?
HT1080NT lethal: -1%; HT1080 IDH1KD tx: -1%

How did CC1(C)CC2(C)OC2C2(C1)N=NC(=Nc1ccccc1)O2 (centres undefined) do in these assays?
HT1080NT lethal: 9.2µM*; KB-V1 MDR tox: inactive; HT1080 IDH1KD tx: inconclusive; KB-3-1 cytotox: inconclusive

Source: PubChem
